# Reference: PubChem BioAssay
# Where “and” joins values, the source holds several entries; their conditions need not be identical. Equal entries are not always repeated. Calls of active or inactive are those of the source. Unless noted, how the calls were made is not given here.
# Tests used:
# [1] = compounds altering viability of human ES cells (AID 493140); details: human embryonic stem cell survival screen; stronger effect = higher value;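 further: cells exposed to compounds for four days before counting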
# [2] = viability loss with induced miR-34 in A549 – imaging, A549 dox-inducible miR-34, nuclei and caspase counts, primary screen (AID 1347080;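 active means compounds whose cell count with miR-34 switched on is under 0.7 times the count with it off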); details: A549 miR-34 inducible, Hoechst nuclei count, 48 h
# [3] = chitosan synthesis blockers in C. neoformans – flow cytometry, Cibacron Brilliant Red staining (AID 1347148); details: Cryptococcus neoformans chitosan, stronger effect = lower value; at 10 µM unless noted;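 further: compound exposure lasted three days at 37 degrees C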
# [4] = compounds altering circadian rhythm period length – cell-based, LOPAC library, luminescence reporter (AID 2774); details: circadian reporter cells, at 7 µM, actives lie on both sides;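 further: values are relative to mean of DMSO wells on each plate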
# [5] = P. berghei load reduction in hepatocytes – cell-based, HepG2, luciferase luminescence, HepG2 viability, primary screen (AID 624349; in the data active means parasite load remaining mostly below about 12%, no sharp cut-off; inactive means mostly above about 10%;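 further: 100% = mean of DMSO negative control wells on the same plate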); details: P. berghei liver stage in HepG2, luciferase luminescence, concentration not given here; parasite load remaining: stronger effect = lower value; viability: measured here: HepG2 viability without parasites
# [6] = test system: Hepatitis C virus NS3 helicase; assay: blockers of NS3h binding to ssDNA – biochemical, fluorescence polarization, LOPAC1280 library, primary screen (AID 687035; in the data active means inhibition above about 37%); details: Purified HCV NS3 helicase, Cy5-dT15 ssDNA binding fluorescence polarization; stronger effect = higher value; concentration not given here
# [7] = compounds altering Cy5-DNA-NS3h complex signal – biochemical, LOPAC1280, artefact control for HCV NS3 helicase inhibitor project (AID 687037); details: Cy5-DNA-NS3h complex fluorescence interference counterscreen
# [8] = blockers of cellular phospholipid synthesis – cell-based, LOPAC library, screen 4, primary screen (AID 1347384); details: animal cells, phospholipid biosynthesis inhibition screen; at 10 µM
# [9] = MELAS cybrid and Rieske KO viability enhancers – cell-based, MELAS cybrids, Rieske KO mouse fibroblasts, CellTiter-Glo, primary screen (AID 1508586;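 active means mean z-score across replicates of 1.96 or higher in either the MELAS or the Rieske mutant cell line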;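 further: z relative to plate mean and SD of compound and empty wells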); details: low glucose
# [10] = galactose survival enhancers in mitochondrial complex I cybrids – cell-based, galactose medium, ATP luminescence, primary screen (AID 1645843;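 active means z-score of at least 1.8 in each of two replicates, scored against plate mean and spread of sample wells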;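 further: positive z means more ATP and so rescue of galactose-driven cybrid death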); details: complex I mutant cybrid cells, 72 h, stronger effect = higher value
# [11] = compounds altering HSF1 focus formation in cells – imaging, Selleck Cancer Library (AID 1347162; in the data active means plate-normalised HSF1 focus index below about 0.46); details: human cells, HSF1 nuclear foci imaging, at 10 µM; SSMD: measured here: HSF1 foci SSMD mean; cell count: measured here: cell number; plate-normalised HSF1 focus index: stronger effect = lower value
# [12] = stronger effect = lower value, cell number ratio, induced over uninduced
# [13] = measured here: relative caspase fold change +Dox/-Dox
# [14] = measured here: total cells with miR-34 induction, stronger effect = lower value
# [15] = measured here: total cells without miR-34 induction
# [16] = MELAS cybrid survival, CellTiter-Glo 48 h, stronger effect = higher value
# [17] = Rieske KO mouse fibroblast survival, CellTiter-Glo 72 h
smiles,measurement,setting,value
CCCCCCCC/C=C\CCCCCCCC(=O)OC[C@H](CO)OC(C)=O,survival,[1],98.6 (inactive)
same,fold change,[2]; [12],0.972 (inactive) and 0.952 (inactive)
same,fold change,[2]; [13],0.87 and 0.868
same,cell count,[2]; [14],6120 and 5660
same,cell count,[2]; [15],6290 and 5950
same,fold fluorescence,[3],5.82 (inactive)
CCCCC/C=C\C/C=C\C/C=C\C/C=C\CCCC(=O)OC(CO)CO,survival,[1],72.6 (inactive)
same,fold change,[2]; [12],0.947 (inactive) and 1.01 (inactive)
same,fold change,[2]; [13],1.17 and 0.841
same,cell count,[2]; [14],6380 and 5230
same,cell count,[2]; [15],6740 and 5180
same,fold fluorescence,[3],5.06 (inactive)
CC(C)=CCC/C(C)=C/CC/C(C)=C/CSCC(=O)O,survival,[1],89.7 (inactive)
same,fold change,[2]; [12],0.964 (inactive) and 0.982 (inactive)
same,fold change,[2]; [13],1.23 and 1.52
same,cell count,[2]; [14],5900
same,cell count,[2]; [15],6120 and 6010
same,fold fluorescence,[3],2.64 (inactive)
CCCCC[C@H](O)/C=C/[C@H]1C=CC(=O)[C@@H]1CCCCCCC(=O)O,survival,[1],103 (inactive)
same,fold change,[2]; [12],0.912 (inactive) and 0.844 (inactive)
same,fold change,[2]; [13],1.4 and 1.79
same,cell count,[2]; [14],5980 and 4550
same,cell count,[2]; [15],6560 and 5390
same,fold fluorescence,[3],4.35 (inactive)
CC/C=C\C/C=C\C/C=C\C/C=C\C/C=C\C/C=C\CCC(=O)O,survival,[1],81.3 (inactive)
same,fold change,[2]; [12],0.965 (inactive) and 0.982 (inactive)
same,fold change,[2]; [13],0.949 and 0.678
same,cell count,[2]; [14],5660 and 5960
same,cell count,[2]; [15],5860 and 6070
same,fold fluorescence,[3],4.24 (inactive)
CCCCC/C=C/C=C1/C(=O)C=C[C@@H]1C/C=C\CCCC(=O)O,survival,[1],82.2 (inactive)
same,fold change,[2]; [12],1.04 (inactive) and 0.838 (inactive) and 1.58 (inactive)
same,fold change,[2]; [13],1.45 and 1.36 and 1.03
same,cell count,[2]; [14],5600 and 6330 and 6250
same,cell count,[2]; [15],5380 and 7550 and 3960
same,fold fluorescence,[3],6.54 (inactive)
COc1ccc(C(=O)NCc2cccnc2)cc1C(=O)NCc1cccnc1,period change,[4],-0.05 h (inactive)
same,survival,[1],25.1 (inactive)
same,parasite load remaining,[5],27.2% (inactive) and 91.5% (inactive) and 35% (inactive)
same,viability,[5],71% and 87.7% and 69.5%
same,inhibition,[6],-2% (inactive)
same,fluorescence ratio (interference),[7],1 (inactive)
same,fold change,[2]; [12],0.938 (inactive) and 0.931 (inactive) and 0.857 (inactive)
same,fold change,[2]; [13],1.32 and 2 and 1.31
same,cell count,[2]; [14],10400 and 9270
same,cell count,[2]; [15],11100 and 9960 and 10800
same,outcome,[8],inactive
same,z-score,[9]; [16],0.681 (inactive) and 0.373 (inactive)
same,z-score,[9]; [17],0.414 and 0.0826
same,z-score,[10],0.09 (inactive) and 0.34 (inactive)
CCCCCCCCC#CCC#CCC#CCCCC(=O)O,survival,[1],97.9 (inactive)
same,fold change,[2]; [12],0.872 (inactive) and 1.12 (inactive)
same,fold change,[2]; [13],1.12 and 0.534
same,cell count,[2]; [14],5490 and 6070
same,cell count,[2]; [15],6300 and 5430
same,fold fluorescence,[3],6.11 (inactive)
CCCCCC#CCC#CCC#CCC#CCCCC(=O)O,survival,[1],87.3 (inactive)
same,fold change,[2]; [12],0.956 (inactive) and 0.974 (inactive)
same,fold change,[2]; [13],1.11 and 0.98
same,cell count,[2]; [14],5420 and 5670
same,cell count,[2]; [15],5670 and 5820
same,fold fluorescence,[3],5.73 (inactive)
CCCCCCCC/C=C\C/C=C\C/C=C\CCCC(=O)O,survival,[1],69.8 (inactive)
same,fold change,[2]; [12],0.997 (inactive) and 0.986 (inactive)
same,fold change,[2]; [13],1.14 and 0.749
same,cell count,[2]; [14],6200 and 5590
same,cell count,[2]; [15],6220 and 5670
same,fold fluorescence,[3],4.51 (inactive)
CCCCC[C@H](O)/C=C/[C@H]1C(=O)C=C[C@@H]1C/C=C\CCCC(=O)O,survival,[1],86.8 (inactive)
same,fold change,[2]; [12],0.937 (inactive) and 0.931 (inactive)
same,fold change,[2]; [13],1.17 and 1.23
same,cell count,[2]; [14],6120 and 6100
same,cell count,[2]; [15],6540 and 6550
same,fold fluorescence,[3],4.57 (inactive)
CC(C)(C)[C@]1(O)CCN2C[C@H]3c4ccccc4CCc4cccc(c43)[C@@H]2C1,period change,[4],0.045 hour (inactive) and 0.1 hour (inactive)
same,parasite load remaining,[5],63.7% (inactive)
same,viability,[5],156%
same,inhibition,[6],0% (inactive) and -5% (inactive)
same,fluorescence ratio (interference),[7],1 (inactive)
same,fold change,[2]; [12],1.18 (inactive) and 1.07 (inactive) and 0.945 (inactive)
same,fold change,[2]; [13],1.07 and 1.2 and 1.29
same,cell count,[2]; [14],6310 and 6160 and 8940
same,cell count,[2]; [15],5360 and 5740 and 9460
same,outcome,[8],inactive
same,z-score,[9]; [16],0.22 (inactive)
same,z-score,[9]; [17],-0.23
same,z-score,[10],-1.48 (inactive) and -1.34 (inactive) and -0.325 (inactive)
CCc1cncnc1N1CCN(Cc2nc3ccc(C(F)(F)F)cc3[nH]2)CC1,fold change,[2]; [12],0.998 (inactive) and 0.92 (inactive)
same,fold change,[2]; [13],1.49 and 0.523
same,cell count,[2]; [14],6670 and 5920
same,cell count,[2]; [15],6690 and 6430
same,SSMD,[11],2.94
same,cell count,[11],7470
same,plate-normalised HSF1 focus index,[11],1.18 (inactive)
same,outcome,[8],inactive
same,z-score,[9]; [16],0.232 (inactive)
same,z-score,[9]; [17],0.0669
same,z-score,[10],-1.37 (inactive)
CC(C)NC[C@H](O)c1ccc(O)c(O)c1,period change,[4],0.03 h (inactive)
same,parasite load remaining,[5],71.3% (inactive)
same,viability,[5],68.4%
same,inhibition,[6],3% (inactive) and -5% (inactive)
same,fluorescence ratio (interference),[7],1 (inactive) and 0.9 (inactive)
same,fold change,[2]; [12],1.16 (inactive) and 1.1 (inactive) and 0.953 (inactive)
same,fold change,[2]; [13],0.694 and 0.901 and 0.646
same,cell count,[2]; [14],9390 and 11000 and 9560
same,cell count,[2]; [15],8130 and 10100 and 10000
same,outcome,[8],inactive
same,z-score,[9]; [16],-0.508 (inactive)
same,z-score,[9]; [17],-0.956
same,z-score,[10],-1.02 (inactive) and -1.29 (inactive)
CCCCCCCCCCCCC/C=C/[C@@H](O)[C@H](CO)N(C)C,survival,[1],80.2 (inactive)
same,fold change,[2]; [12],1.08 (inactive) and 0.933 (inactive)
same,fold change,[2]; [13],1.39 and 1.34
same,cell count,[2]; [14],5480
same,cell count,[2]; [15],5090 and 5880
same,fold fluorescence,[3],6.79 (inactive)
